Test results taken from PubChem BioAssay.
Calls of active or inactive are those of the source. Unless noted, the rule behind the calls is not given here.

Legend:
[1] = resazurin metabolic signal in HepG2 cells – cell-based, resazurin fluorescence, 24 h, PK04 Diversity Set, profiling panel (AID 1172); conditions: HepG2 viability, higher = more signal
[2] = budding yeast growth changes without added modifier – OD600, strain BY4716, 24 h, basal condition, primary screen (AID 1173); conditions: S. cerevisiae BY4716 growth, OD600, 24 h; higher = more signal, called active from +8 up or from −8 down
[3] = viability profiling in MM1S myeloma cells – cell-based, resazurin fluorescence, basal, 24 h, PK04 Diversity Set, profiling panel (AID 1174); conditions: higher = more signal, called active from +8 up or from −8 down;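 note: MM1S multiple myeloma cell line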
[4] = molecular target: Dihydroorotate dehydrogenase (quinone), mitochondrial (Plasmodium falciparum (isolate 3D7)) (UniProt Q08210); experiment: inhibition of P. falciparum DHODH – biochemical, C-terminal His tag, absorbance 600 nm, primary screen (AID 1175); conditions: PfDHODH enzyme, DCIP absorbance 600 nm; higher = more signal, called active from +8 up or from −8 down;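 note: recombinant parasite enzyme with a five histidine tag at its C terminus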
Sequence of Dihydroorotate dehydrogenase (quinone), mitochondrial (Plasmodium falciparum (isolate 3D7)) (Q08210 whole entry, looked up): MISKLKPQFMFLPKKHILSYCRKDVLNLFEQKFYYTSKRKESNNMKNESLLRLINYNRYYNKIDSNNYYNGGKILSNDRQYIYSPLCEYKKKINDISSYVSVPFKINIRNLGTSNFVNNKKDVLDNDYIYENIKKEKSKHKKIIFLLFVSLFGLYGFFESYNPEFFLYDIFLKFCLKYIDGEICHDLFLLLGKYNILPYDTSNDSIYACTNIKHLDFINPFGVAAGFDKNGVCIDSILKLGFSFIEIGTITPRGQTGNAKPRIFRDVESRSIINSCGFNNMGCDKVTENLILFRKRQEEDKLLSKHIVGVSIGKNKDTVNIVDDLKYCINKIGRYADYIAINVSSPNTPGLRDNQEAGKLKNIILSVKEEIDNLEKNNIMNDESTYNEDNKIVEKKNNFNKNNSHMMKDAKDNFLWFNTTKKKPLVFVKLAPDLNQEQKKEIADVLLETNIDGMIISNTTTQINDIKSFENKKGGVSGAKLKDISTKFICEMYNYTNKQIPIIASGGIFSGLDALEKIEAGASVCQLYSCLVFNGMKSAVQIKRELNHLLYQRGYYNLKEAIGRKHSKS

[5] = inhibition of PAO1 biofilm formation – strain PAO1, LB-PBS medium, absorbance 600 nm, primary screen (AID 1176); conditions: P. aeruginosa PAO1 growth/biofilm, A600, 12 h; higher = more signal
[6] = growth modulation of vineyard yeast isolate – strain RM11-1a, OD600, basal, 24 h, primary screen (AID 1177);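 note: cultures grown under basal conditions with no added stressor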; conditions: S. cerevisiae RM11-1a growth, OD600, 24 h; higher = more signal, called active from +8 up or from −8 down
[7] = growth of efflux-deficient E. coli DRC39 – strain DRC39, OD650, 24 h, E. coli filamentation inducers, primary screen (AID 1178);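 note: growth measured as culture turbidity by optical density at 650 nm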; conditions: E. coli DRC39 acrAB, higher = more signal, called active from +8 up or from −8 down
[8] = growth of efflux-deficient E. coli DRC39 – strain DRC39, OD650, 48 h, E. coli filamentation inducers, primary screen (AID 1179);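 note: screen aims at cell division blockers that make cells filament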; conditions: E. coli DRC39 delta-acrAB growth, higher = more signal, called active from +8 up or from −8 down
[9] = viability profiling in RPMI8226 myeloma cells – cell-based, resazurin fluorescence, basal, 24 h, PK04 Diversity Set, profiling panel (AID 1180); conditions: higher = more signal;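 note: RPMI8826 multiple myeloma cell line at 5000 cells per well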
[10] = molecular target: E3 ubiquitin-protein ligase XIAP (Homo sapiens) (UniProt P98170); experiment: small molecules binding XIAP protein – biophysical, small-molecule microarray, fluorescence 635 nm, primary screen (AID 1181); conditions: higher = more signal;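 note: score merges 667 nm emission and signal to noise over triplicate slides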
Sequence of E3 ubiquitin-protein ligase XIAP (Homo sapiens) (P98170 whole entry, looked up, the tested form may be a part): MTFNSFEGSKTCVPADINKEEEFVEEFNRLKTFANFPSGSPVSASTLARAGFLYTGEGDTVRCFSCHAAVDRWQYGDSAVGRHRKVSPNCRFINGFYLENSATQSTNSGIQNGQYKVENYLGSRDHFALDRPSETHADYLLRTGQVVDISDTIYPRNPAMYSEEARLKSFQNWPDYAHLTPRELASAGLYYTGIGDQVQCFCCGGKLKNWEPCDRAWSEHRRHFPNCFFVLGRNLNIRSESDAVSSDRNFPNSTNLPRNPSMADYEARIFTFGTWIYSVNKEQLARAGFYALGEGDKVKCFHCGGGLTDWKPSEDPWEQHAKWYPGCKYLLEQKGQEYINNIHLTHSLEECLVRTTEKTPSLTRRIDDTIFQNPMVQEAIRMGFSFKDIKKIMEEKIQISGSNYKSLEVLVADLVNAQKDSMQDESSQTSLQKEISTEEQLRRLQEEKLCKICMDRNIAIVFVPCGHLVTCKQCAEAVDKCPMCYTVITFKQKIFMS

[11] = system: XIP peptide (Xip251-270) binding; experiment: XIP fragment 251-270 binding compounds – biochemical, small-molecule microarray, fluorescence 635/667 nm, 0.1 µg/mL protein, primary screen (AID 1182); conditions: fluorescent protein binding, 635 nm, higher = more signal, called active from +8 up or from −8 down
XIP peptide (Xip251-270) = experiment: compounds binding XIP fragment 251-270 – biochemical, small-molecule microarray, fluorescence 635/667 nm, 0.5 µg/mL protein, primary screen (AID 1183); conditions: fluorescence 635 nm, higher = more signal
[12] = blood-stage malaria parasite viability loss – strain 3D7, DAPI fluorescence, 100 nL, primary screen (AID 1184);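 note: parasites grown inside human red blood cells in medium with human serum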; conditions: P. falciparum 3D7 growth, 3 d, higher = more signal
[13] = molecular target: Homeobox protein Hox-A13 (Mus musculus) (UniProt Q62424); experiment: disruptors of Hoxa13 oligonucleotide interaction – biochemical, fluorescence polarization, labeled oligonucleotide, primary screen (AID 1185); conditions: Hoxa13:DNA binding, 15 min, higher = more signal, called active from +8 up or from −8 down
Sequence of Homeobox protein Hox-A13 (Mus musculus) (Q62424 whole entry, looked up): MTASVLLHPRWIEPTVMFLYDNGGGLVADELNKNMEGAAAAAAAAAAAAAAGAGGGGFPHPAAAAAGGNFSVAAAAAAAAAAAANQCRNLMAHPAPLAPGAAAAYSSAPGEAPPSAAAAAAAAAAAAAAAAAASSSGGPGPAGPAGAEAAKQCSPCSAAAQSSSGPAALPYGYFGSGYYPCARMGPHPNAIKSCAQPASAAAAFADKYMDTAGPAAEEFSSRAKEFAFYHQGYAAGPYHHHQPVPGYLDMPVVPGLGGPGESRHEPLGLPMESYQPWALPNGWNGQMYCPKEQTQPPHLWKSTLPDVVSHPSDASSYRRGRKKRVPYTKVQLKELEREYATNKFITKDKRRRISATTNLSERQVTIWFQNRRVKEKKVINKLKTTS

[14] = blockers of DNA damage checkpoint Chk1 activation – imaging, HeLa, hydroxyurea, phospho-Chk1 antibody, percent positive cells, primary screen (AID 1186); conditions: hydroxyurea-induced phospho-Chk1 immunofluorescence imaging, higher = more signal
[15] = blockers of DNA damage checkpoint Chk1 activation – imaging, HeLa, hydroxyurea, phospho-Chk1 nuclear intensity, primary screen (AID 1187); conditions: hydroxyurea-induced phospho-Chk1 immunofluorescence imaging, higher = more signal

| Structure (SMILES) | z-score [1] | z-score [2] | z-score [3] | composite z-score [4] | z-score [5] | z-score [6] | z-score [7] | z-score [8] | z-score [9] | composite z-score [10] | composite z-score [11] | composite z-score (XIP peptide (Xip251-270)) | z-score [12] | z-score [13] | z-score [14] | z-score [15] |
| --- | --- | --- | --- | --- | --- | --- | --- | --- | --- | --- | --- | --- | --- | --- | --- | --- |
| NC(=O)NCC#Cc1ccc2c(c1)[C@]1(C(=O)N2)[C@H](C(=O)Nc2nc3ccccc3s2)[C@H]2C(=O)O[C@H](c3ccccc3)[C@H](c3ccccc3)N2[C@@H]1c1ccc(O)cc1 | 0.493 | 3.37 (inactive) | 0.917 (inactive) | 0.9 (inactive) | 2.87 (inactive) | 5.05 (inactive) | 0.296 (inactive) | 0.321 (inactive) | -0.253 | -0.0337 | 0.207 (inactive) | 0.6 | -0.905 | 0.916 (inactive) | 0.118 (inactive) | 0.194 (inactive) |
| CC(C)(C)OC(=O)CC[C@]1(C(=O)O)N=C(c2ccc(OCCCO)cc2)O[C@H]1c1ccccc1 | 1.29 | -0.739 (inactive) | 0.904 (inactive) | -14.3 (active) | -0.76 (inactive) | -0.279 (inactive) | 0.419 (inactive) | 1.3 (inactive) | 1.65 | -0.0594 | -0.0164 (inactive) | 0.543 | -1.62 | -3.48 (inactive) | -0.388 (inactive) | -0.243 (inactive) |
| O=C1O[C@H](c2ccccc2)[C@H](c2ccccc2)N2[C@H]1[C@@H](C(=O)O)[C@]1(C(=O)Nc3ccccc31)[C@H]2c1ccc(O)cc1 | -0.401 | 0.671 (inactive) | 0.186 (inactive) | -1.66 (inactive) | 1.53 (inactive) | 0.473 (inactive) | 0.293 (inactive) | -0.221 (inactive) | 0.494 | -0.237 | 0.624 (inactive) | 0.212 | -0.0758 | -5.84 (inactive) | 0.0422 (inactive) | -0.426 (inactive) |
| CCOC(=O)[C@H]1C/C=C/C[C@H](C(=O)OCC)C(=O)O[C@H]2[C@@H](OC)O[C@H](CO)[C@@H](OC(=O)CCc3ccccc3)[C@@H]2OC1=O | -0.144 | -1.08 (inactive) | 0.204 (inactive) | -0.915 (inactive) | 0.759 (inactive) | -0.143 (inactive) | 0.735 (inactive) | 0.558 (inactive) | 0.116 | 0.023 | -0.0432 (inactive) | 0.486 | -1.24 | -2.57 (inactive) | -0.0591 (inactive) | -0.23 (inactive) |
| O=C(CCCCCCC(=O)Nc1ccccc1)N/N=C/c1ccccc1 | 0.327 | 0.141 (inactive) | 0.532 (inactive) | -0.543 (inactive) | 0.437 (inactive) | 0.678 (inactive) | 0.83 (inactive) | 0.159 (inactive) | 0.718 | 0.248 | -0.531 (inactive) | -0.57 | 1.01 | 0.458 (inactive) | -0.156 (inactive) | -0.425 (inactive) |
| CN1C2C=C(CCCO)C(C3C(=O)N(C(N)=O)C(=O)C32)C1c1cccs1 (stereo not drawn) | -1 | 0.53 (inactive) | -0.135 (inactive) | 0.837 (inactive) | -0.329 (inactive) | 1.37 (inactive) | -0.967 (inactive) | -0.837 (inactive) | -0.69 | 3.82 | 0.0931 (inactive) | -0.301 | -0.29 | -8.5 (active) | -0.443 (inactive) | 0.133 (inactive) |
| COCC(=C=CC[C@H](O)c1cccc(OCCO)c1)C[C@H](O)c1ccccn1 | 1.51 | 1.65 (inactive) | 0.959 (inactive) | -0.672 (inactive) | 0.437 (inactive) | 1.07 (inactive) | 1.38 (inactive) | 1.23 (inactive) | 1.66 | -0.0453 | 0.198 (inactive) | 0.157 | -0.737 | -4.27 (inactive) | -0.028 (inactive) | 0.745 (inactive) |
| C=CCN1C(=O)[C@@]2(O[C@@H](CCn3cc([C@H](O)c4ccccc4)nn3)[C@H]([Si](C)(C)c3ccc(OC)cc3)[C@H]2C)c2ccccc21 | -0.986 | 0.117 (inactive) | -1.83 (inactive) | -0.198 (inactive) | 0.626 (inactive) | 0.93 (inactive) | -0.599 (inactive) | -0.857 (inactive) | -1.97 | 0.144 | -0.0466 (inactive) | 0.857 | -0.99 | -5.69 (inactive) | -0.763 (inactive) | -1.51 (inactive) |
| C[n+]1ccc(CCCO)cc1 | -0.744 | 0.883 (inactive) | -0.255 (inactive) | -4.35 (inactive) | -0.199 (inactive) | 0.684 (inactive) | -1.02 (inactive) | -1.1 (inactive) | -0.551 | 0.769 | 0.955 (inactive) | 1.02 | -1.21 | -2.17 (inactive) | -0.0124 (inactive) | 0.102 (inactive) |
| C=C(COC)/C(=C/C[C@@H](OC(=O)c1ccncc1)c1cccc(OCCO)c1)c1cnc2ccccc2c1 | -0.464 | -17.3 (active) | -0.835 (inactive) | -6.7 (inactive) | 1.17 (inactive) | -5.29 (inactive) | -0.451 (inactive) | -0.318 (inactive) | -0.526 | 0.594 | 0.482 (inactive) | 0.763 | -2.79 | -5.6 (inactive) | 0.594 (inactive) | 0.376 (inactive) |
| COc1ccc(C(O)C2C=CC3C(=O)N(c4ccccc4)C(=O)C3N2Nc2ccccc2)cc1OCc1ccccc1 (stereo not drawn) | -1.04 | -2.82 (inactive) | -1.24 (inactive) | 0.416 (inactive) | 1.67 (inactive) | 0.0482 (inactive) | -0.628 (inactive) | -0.131 (inactive) | -1.2 | 0.0714 | 0.0123 (inactive) | 0.713 | -0.0742 | -1.8 (inactive) | 0.302 (inactive) | -0.156 (inactive) |
| CC(C)c1ccc(NN2C(C(O)c3ccco3)C=CC3C(=O)N(c4ccccc4)C(=O)C32)cc1 (stereo not drawn) | -0.517 | -2.51 (inactive) | -1.23 (inactive) | 0.325 (inactive) | 1.07 (inactive) | 0.921 (inactive) | -0.609 (inactive) | 0.245 (inactive) | -0.695 | -0.0026 | 0.938 (inactive) | 0.849 | -0.107 | -3.14 (inactive) | -0.881 (inactive) | -1.03 (inactive) |
| COc1cc(CO)cc(I)c1O[C@H]1C=C(C(=O)NCCO)C[C@@H](N(CC2CCCCC2)C(=O)c2ccc(C(F)(F)F)cc2)[C@@H]1O | 0.445 | -1.02 (inactive) | -0.327 (inactive) | 0.345 (inactive) | 0.425 (inactive) | 0.183 (inactive) | 0.342 (inactive) | 0.212 (inactive) | 0.508 | 0.0859 | -0.175 (inactive) | 0.516 | 1.09 | -6.43 (inactive) | -0.409 (inactive) | -0.884 (inactive) |
| CC1CC/C=C\[C@H]2OC34C=CCN(C(C)C)C(=O)[C@H]3N(CCCCCO)C(=O)[C@@H]4C2C(=O)O1 (stereo partly drawn) | 0.551 | -0.436 (inactive) | 1.46 (inactive) | -1.16 (inactive) | -1.28 (inactive) | -0.171 (inactive) | 1.01 (inactive) | 1.07 (inactive) | 0.894 | -0.304 | -0.572 (inactive) | -1.17 | 1.17 | -3.89 (inactive) | 0.453 (inactive) | 0.532 (inactive) |
| CCOC(=O)C[C@H]1[C@H](OC(=O)c2ccccc2-c2ccccc2)[C@@H](NC(=O)c2ccc3ccccc3n2)c2cc(OCCCO)ccc2N1C(=O)c1ccc2ccccc2n1 | 0.922 | -1.08 (inactive) | 0.833 (inactive) | -0.431 (inactive) | 0.719 (inactive) | -0.344 (inactive) | 1.33 (inactive) | 1.21 (inactive) | -0.19 | -0.162 | 0.123 (inactive) | 0.309 | -0.456 | -1.53 (inactive) | -0.492 (inactive) | -0.588 (inactive) |
| CC[C@H]1C2=C3C(CC[C@H]4C(OCc5ccc(F)cc5C(F)(F)F)OC[C@](C)([C@@H]34)N(C(=O)OC(C)(C)C)C2)C2COC(=O)OCC21 (stereo partly drawn) | -1.12 | 0.485 (inactive) | -1.46 (inactive) | 0.0979 (inactive) | 0.551 (inactive) | 0.368 (inactive) | -0.678 (inactive) | -0.36 (inactive) | -0.556 | 0.131 | 3.17 (inactive) | 0.393 | -0.749 | -3.54 (inactive) | 1.23 (inactive) | 0.722 (inactive) |
| CN(C)C(=O)[C@]1(CCC(=O)OC(C)(C)C)N=C(c2ccc(OCCCO)cc2)O[C@@H]1c1ccccc1 | -0.0109 | -0.0261 (inactive) | 0.352 (inactive) | -0.19 (inactive) | 0.248 (inactive) | 0.0653 (inactive) | 0.0325 (inactive) | -0.384 (inactive) | 0.448 | -0.0773 | 0.454 (inactive) | 0.116 | 0.201 | -5.58 (inactive) | -0.0091 (inactive) | 0.277 (inactive) |
| C=C(CCCC)/C(=C/C[C@@H](OC(C)=O)c1ccc(CO)o1)c1cc(C(=O)OC)ccc1OC | -0.345 | -1.63 (inactive) | -0.493 (inactive) | -2.63 (inactive) | 1.23 (inactive) | 0.0168 (inactive) | -0.122 (inactive) | -0.194 (inactive) | 0.0716 | -0.0367 | 0.207 (inactive) | 0.778 | -0.597 | -4.83 (inactive) | 0.19 (inactive) | 0.471 (inactive) |
